From PubChem BioAssay (Tox21)
Results filed as inconclusive are left out. Active and inactive are the calls of the source. Unless noted, calls come from the whole dose curve; as a rule, active = well fitted curve in the direction sought with a large enough effect in the repeat runs; inconclusive = weak or mixed curves; inactive = no such curve, though single readings can be large; an effect the other way counts as inactive or inconclusive.

Legend:
[1] = molecular target: Retinoic acid receptor RXR-alpha (Homo sapiens) (UniProt P19793); assay: qHTS assay to identify small molecule agonists of the RXR signaling pathway (AID 1159527; calls by dose curve; note: nearly all actives have a fitted effect of over 35% in size)
Summary of the method: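 qHTS of the Tox21 10K library in GeneBLAzer RXR-alpha HEK 293T cells carrying a beta-lactamase reporter […]; 16 hr treatment, 9-cis retinoic acid as agonist control, FRET read-out.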

[2] = qHTS assay to identify small molecule agonists of the RXR signaling pathway - cell viability counter screen (AID 1159529); note: series mostly up to about 77 µM; nearly all actives have a fitted effect of over 50% in size
Summary of the method: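 Cell viability is measured by CellTiter-Glo luminescence, 30 min at room temperature, in wells already read for beta-lactamase. Engineered HEK 293T cells (RXR-alpha-UAS-bla) are dosed 16 hr at 37 C. Tetraoctyl ammonium bromide serves as positive control.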

[3] = qHTS assay to identify small molecule antagonists of the retinoid acid receptor (RAR) signaling pathway - cell viability counter screen (AID 1159551); note: nearly all actives have a fitted effect of over 35% in size
Summary of the method: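 Viability of C3RL4 cells is quantified from ATP by luminescence after 6 h treatment at 37 C with compounds and 1 uM retinol.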

[4] = qHTS assay to identify small molecule antagonists of the retinoic acid receptor (RAR) signaling pathway (AID 1159552; note: nearly all actives have a fitted effect of over 50% in size)
Summary of the method: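 Quantitative HTS in C3RL4 RARE-luciferase reporter cells. Compounds were added with 1 uM (final) retinol; luminescence was read after 6 hr.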

[5] = qHTS assay to identify small molecule agonists of the retinoic acid receptor (RAR) signaling pathway (AID 1159553)
Summary of the method: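 Compounds dissolved in DMSO were pinned onto C3RL4 cells seeded the previous day, and plates were held 6 hr at 37 C. RARE-driven luciferase output was then read by luminescence.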

[6] = qHTS assay to identify small molecule antagonists of the estrogen related receptor (ERR) signaling pathway from Tox21 library - cell viability counter screen (AID 1224834); note: nearly all actives have a fitted effect of over 30% in size
Summary of the method: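 In this quantitative HTS format, ERR cells receive compounds in DMSO and are incubated for 17.5 h at 37 C. Live-cell protease activity is then detected with CellTiter-Fluor.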

[7] = molecular target: Luciferin 4-monooxygenase (Photinus pyralis) (UniProt P08659); assay: qHTS assay to identify small molecule inhibitors of firefly luciferase (AID 1224835); note: series mostly up to about 120 µM; nearly all actives have a fitted effect of over 25% in size
Summary of the method: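 Inhibition of purified Photinus luciferase is measured by luminescence. Substrate levels (D-luciferin, ATP) sit at their KM values. Each compound is tested in a concentration series.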

[8] = qHTS assay to identify small molecule agonists of the constitutive androstane receptor (CAR) signaling pathway - cell viability counter screen (AID 1224836); note: series mostly up to about 92 µM; nearly all actives have a fitted effect of over 45% in size
Summary of the method: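 Counter screen multiplexed with the CAR reporter readout: HepG2 cells co-transfected with hCAR and the CYP2B6-2.2kb construct receive a 15-concentration compound series and 0.75 uM PK11195 (final), then CellTiter-Fluor fluorescence is read after 23 h.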

[9] = qHTS assay to identify small molecule antagonists of the constitutive androstane receptor (CAR) signaling pathway - cell viability counter screen (AID 1224837); note: series mostly up to about 92 µM; nearly all actives have a fitted effect of over 45% in size
Summary of the method: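 In quantitative HTS format, compounds at 15 concentrations were applied to HepG2 cells double-transfected with hCAR and CYP2B6-2.2kb under 50 nM CITCO stimulation; live-cell protease activity was read after 23 hr via CellTiter-Fluor.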

[10] = molecular target: Nuclear receptor subfamily 1 group I member 3 (Homo sapiens) (UniProt Q14994); assay: qHTS assay to identify small molecule agonists of the constitutive androstane receptor (CAR) signaling pathway (AID 1224839); note: series mostly up to about 92 µM; nearly all actives have a fitted effect of over 15% in size
Summary of the method: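 A 15-concentration quantitative screen uses HepG2 cells co-transfected stably with human CAR and CYP2B6-2.2kb reporter. Treatment lasts 24 h with 0.75 uM PK11195 final present; ONE-Glo luminescence is the signal.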

[11] = qHTS assay to identify small molecule antagonists of the estrogen related receptor signaling pathway with the pleiotropic PPARgamma coactivator (PGC) from Tox21 10K library - cell viability counter screen (AID 1224840; active = well fitted cell-killing curve with a large enough effect in the repeat runs, not every such curve was filed as active; note: nearly all actives have a fitted effect of over 40% in size)
Summary of the method: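 Viability counter screen, PGC/ERR cells: 17.5 h compound exposure at 37 C, CellTiter-Fluor fluorescence endpoint.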

[12] = qHTS assay to identify small molecule antagonists of the estrogen related receptor signaling pathway with the pleiotropic PPARgamma coactivator (PGC) from Tox21 10K library (AID 1224841; call rule not given here; note: series mostly up to about 92 µM; actives are mostly falling curves and most rising ones were filed inactive; nearly all actives have a fitted effect of over 50% in size)
Summary of the method: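 In the PGC/ERR line, DMSO solutions of test chemicals are pin-delivered to 2,000 cells/well six hours after dispensing. Following eighteen hours' incubation, One-Glo reagent is added and luminescence recorded.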

[13] = qHTS assay to identify small molecule agonists of the estrogen related receptor signaling pathway with the pleiotropic PPARgamma coactivator (PGC) from Tox21 10K library (AID 1224842); note: nearly all actives have a fitted effect of over 15% in size
Summary of the method: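 Luminescence from One-Glo (30 min, room temperature) measured after PGC/ERR cells had 18 h at 37 C with pinned compound (23 nL in DMSO). Cells had been seeded at 2,000 per well and pre-incubated 6 h.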

[14] = molecular target: Nuclear receptor subfamily 1 group I member 3 (Homo sapiens) (UniProt Q14994); assay: qHTS assay to identify small molecule antagonists of the constitutive androstane receptor (CAR) signaling pathway (AID 1224838); note: nearly all actives have a fitted effect of over 40% in size
Summary of the method: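 CITCO-stimulated (50 nM final) HepG2 cells stably transfected with hCAR and CYP2B6-2.2kb luciferase were exposed to compounds at 15 concentrations for 24 h at 37 C/5% CO2. A luciferase reagent was added and luminescence recorded after 30 min.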
% is set by controls: 0 for no effect and ±100 for the full control effect.

Retinoic acid receptor RXR-alpha (Homo sapiens), sequence (P19793 whole entry, looked up): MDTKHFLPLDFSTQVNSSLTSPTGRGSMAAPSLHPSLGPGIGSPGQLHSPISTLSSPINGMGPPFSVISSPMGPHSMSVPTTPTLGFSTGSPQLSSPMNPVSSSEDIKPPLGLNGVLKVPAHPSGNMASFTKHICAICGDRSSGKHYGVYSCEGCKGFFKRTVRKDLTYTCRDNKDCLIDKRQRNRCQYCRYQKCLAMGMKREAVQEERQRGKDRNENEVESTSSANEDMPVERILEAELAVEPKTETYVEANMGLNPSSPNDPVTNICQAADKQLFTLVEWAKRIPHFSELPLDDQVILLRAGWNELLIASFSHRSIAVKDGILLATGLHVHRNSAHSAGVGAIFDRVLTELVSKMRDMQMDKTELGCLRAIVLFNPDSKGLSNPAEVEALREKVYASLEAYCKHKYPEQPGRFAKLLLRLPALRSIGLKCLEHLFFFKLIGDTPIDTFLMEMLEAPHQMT
Luciferin 4-monooxygenase (Photinus pyralis), sequence (P08659 whole entry, looked up): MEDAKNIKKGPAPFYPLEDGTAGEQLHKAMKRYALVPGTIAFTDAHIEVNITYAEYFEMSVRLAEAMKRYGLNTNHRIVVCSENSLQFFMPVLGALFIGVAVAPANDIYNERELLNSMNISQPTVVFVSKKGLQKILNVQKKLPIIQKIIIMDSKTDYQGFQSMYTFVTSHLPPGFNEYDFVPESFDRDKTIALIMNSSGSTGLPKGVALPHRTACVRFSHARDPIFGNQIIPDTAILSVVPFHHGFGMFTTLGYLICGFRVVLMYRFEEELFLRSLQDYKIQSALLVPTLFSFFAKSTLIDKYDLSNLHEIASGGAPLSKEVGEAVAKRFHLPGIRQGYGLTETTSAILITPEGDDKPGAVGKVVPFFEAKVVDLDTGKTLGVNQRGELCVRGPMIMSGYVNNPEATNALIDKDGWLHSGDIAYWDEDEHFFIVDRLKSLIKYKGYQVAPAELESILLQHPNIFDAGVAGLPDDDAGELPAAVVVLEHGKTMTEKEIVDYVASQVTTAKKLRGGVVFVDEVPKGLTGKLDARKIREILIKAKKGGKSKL
Nuclear receptor subfamily 1 group I member 3 (Homo sapiens), sequence (Q14994 whole entry, looked up): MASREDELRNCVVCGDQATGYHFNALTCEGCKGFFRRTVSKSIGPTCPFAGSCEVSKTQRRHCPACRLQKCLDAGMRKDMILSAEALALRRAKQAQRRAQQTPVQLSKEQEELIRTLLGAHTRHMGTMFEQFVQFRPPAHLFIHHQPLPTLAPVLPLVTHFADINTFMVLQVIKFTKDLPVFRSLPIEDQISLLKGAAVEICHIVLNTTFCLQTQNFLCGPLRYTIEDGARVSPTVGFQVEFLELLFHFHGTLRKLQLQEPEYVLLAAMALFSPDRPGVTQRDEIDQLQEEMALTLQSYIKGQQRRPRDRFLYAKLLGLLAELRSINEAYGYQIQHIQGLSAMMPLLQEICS

Cc1c(NC(C)C)c(=O)n(-c2ccccc2)n1C
inactive: Potency [1] | Potency [2] | outcome [3] | Potency [4] | Potency [5] | Potency [6] | Potency [7] | Potency [8] | Potency [9] | Potency [10] | Potency [11] | Potency [12] | outcome [13]

CCOC(=O)c1ccc(C)cc1
inactive: Potency [1] | Potency [2] | outcome [3] | Potency [4] | Potency [5] | Potency [6] | Potency [7] | Potency [8] | Potency [9] | Potency [10] | Potency [11] | Potency [12] | outcome [13]

CCOC(=O)CC(C)=O
inactive: Potency [1] | Potency [2] | outcome [3] | Potency [4] | Potency [5] | Potency [6] | Potency [8] | Potency [11]

N=C(N)c1ccc2cc(OC(=O)c3ccc(N=C(N)N)cc3)ccc2c1
inactive: Potency [1] | Potency [2] | outcome [3] | Potency [4] | Potency [5] | Potency [6] | Potency [7] | Potency [8] | Potency [9] | Potency [14] | Potency [11] | outcome [13]

CCCN1CCCC[C@H]1C(=O)Nc1c(C)cccc1C
inactive: Potency [1] | Potency [2] | outcome [3] | Potency [4] | Potency [5] | Potency [6] | Potency [7] | Potency [8] | Potency [14] | Potency [10] | Potency [11] | Potency [12] | outcome [13]

CCC(C)S (stereo not drawn)
inactive: activation [1] 0.574% [at 2.71 µM] | activity change, negative = cytotoxicity [2] 0.658% [at 2.72 µM] | activity change, negative = cytotoxicity [3] 1.76% [at 3.27 µM] | activity, negative = inhibition [4] -4.13% [at 3.27 µM] | activation [5] 1.68% [at 3.75 µM] | viability change, negative = cytotoxic [6] 1.27% [at 3.27 µM] | activity change, negative = inhibition [7] 5.34% [at 4.07 µM] | viability change, negative = cytotoxic [8] 6.36% [at 3.27 µM] | activity, negative = inhibition [14] -7.32% [at 3.26 µM] | activation [10] 0.262% [at 3.27 µM] | viability change, negative = cytotoxic [11] 2.53% [at 3.27 µM] | activity, negative = inhibition [12] 1.33% [at 3.27 µM] | activation [13] 0.822% [at 3.27 µM]

COC(=O)c1ccc(C)cc1C1=NC(C)(C(C)C)C(=O)N1 (stereo not drawn)
inactive: Potency [1] | Potency [2] | outcome [3] | Potency [4] | Potency [5] | Potency [6] | Potency [7] | Potency [8] | Potency [14] | Potency [10] | Potency [11] | Potency [12] | outcome [13]

CO[C@]12C[C@@H](COC(=O)c3cncc(Br)c3)CN(C)[C@@H]1Cc1cn(C)c3cccc2c13
inactive: Potency [1] | Potency [2] | outcome [3] | Potency [4] | Potency [5] | Potency [6] | Potency [7] | Potency [8] | Potency [9] | Potency [10] | Potency [11] | Potency [12] | outcome [13]

CCc1ccc(O)c(OC)c1
inactive: Potency [1] | Potency [2] | outcome [3] | Potency [4] | Potency [5] | Potency [6] | Potency [7] | Potency [8] | Potency [14] | Potency [10] | Potency [11] | Potency [12] | outcome [13]

CCOC(=O)c1cccc(N)c1
inactive: Potency [1] | Potency [2] | outcome [3] | Potency [4] | Potency [5] | Potency [6] | Potency [7] | Potency [8] | Potency [9] | Potency [14] | Potency [12] | outcome [13]

C/C=C(\C)C#N
inactive: Potency [1] | Potency [2] | outcome [3] | Potency [4] | Potency [5] | Potency [6] | Potency [7] | Potency [8] | Potency [14] | Potency [10] | Potency [11] | outcome [13]

CC(C)c1cc2c(cc1S(=O)(=O)O)[C@@]1(C)CCC[C@@](C)(C(=O)O)[C@@H]1CC2
inactive: Potency [1] | Potency [2] | outcome [3] | Potency [4] | Potency [5] | Potency [6] | Potency [7] | Potency [8] | Potency [9] | Potency [10] | Potency [11] | Potency [12] | outcome [13]

C=CCCCCCCCCC=O
inactive: Potency [1] | Potency [2] | outcome [3] | Potency [4] | Potency [5] | Potency [6] | Potency [7] | Potency [8] | Potency [10] | Potency [11] | Potency [12] | outcome [13]

CCC=O
inactive: Potency [1] | Potency [2] | outcome [3] | Potency [4] | Potency [5] | Potency [6] | Potency [7] | Potency [8] | Potency [14] | Potency [10] | Potency [11] | Potency [12] | outcome [13]

CCCCC/C=C\CCC=O
inactive: Potency [1] | Potency [2] | outcome [3] | Potency [4] | Potency [5] | Potency [6] | Potency [8] | Potency [9] | Potency [14] | Potency [11]

COC(=O)CCSCCC(=O)OC
inactive: Potency [1] | Potency [2] | outcome [3] | Potency [4] | Potency [5] | Potency [6] | Potency [7] | Potency [8] | Potency [14] | Potency [11] | Potency [12] | outcome [13]

CC(C)CNCC(C)C
inactive: Potency [1] | Potency [2] | outcome [3] | Potency [4] | Potency [5] | Potency [6] | Potency [7] | Potency [8] | Potency [10] | Potency [11] | Potency [12] | outcome [13]

CCCCCOC(=O)CCCCC
inactive: Potency [1] | Potency [2] | outcome [3] | Potency [4] | Potency [5] | Potency [6] | Potency [7] | Potency [8] | Potency [11] | Potency [12] | outcome [13]

CC(=O)c1ccccc1O
inactive: Potency [1] | Potency [2] | outcome [3] | Potency [4] | Potency [6] | Potency [7] | Potency [8] | Potency [9] | Potency [14] | Potency [10] | Potency [11] | Potency [12] | outcome [13]

Cc1sccc1Br
inactive: Potency [1] | Potency [2] | outcome [3] | Potency [4] | Potency [5] | Potency [7] | Potency [8] | Potency [9] | Potency [14] | Potency [11] | Potency [12] | outcome [13]
